Assay results from PubChem BioAssay AID1214 (Sanford-Burnham Center for Chemical Genomics, 2008).
Out of some 190,000 compounds screened, about 10 (0.005%) were called active.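 The calls were made as follows: active = activation factor of 2 or more at 20 µM, relative to plate controls; inactive = the rest.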 The list is a sample of the results.

Target: Mannose-6-phosphate isomerase (Homo sapiens) (UniProt P34949)
Assay: MPI enzyme activity enhancement – biochemical, fluorescence intensity, near-Km mannose 6-phosphate, primary screen (AID 1214)
Settings: purified human PMI, coupled resazurin fluorescence, 20 min; at 20 µM; stronger effect = higher value; 1 = vehicle control, 0 substrate-free wells

Sequence of Mannose-6-phosphate isomerase (Homo sapiens) (P34949 whole entry, looked up): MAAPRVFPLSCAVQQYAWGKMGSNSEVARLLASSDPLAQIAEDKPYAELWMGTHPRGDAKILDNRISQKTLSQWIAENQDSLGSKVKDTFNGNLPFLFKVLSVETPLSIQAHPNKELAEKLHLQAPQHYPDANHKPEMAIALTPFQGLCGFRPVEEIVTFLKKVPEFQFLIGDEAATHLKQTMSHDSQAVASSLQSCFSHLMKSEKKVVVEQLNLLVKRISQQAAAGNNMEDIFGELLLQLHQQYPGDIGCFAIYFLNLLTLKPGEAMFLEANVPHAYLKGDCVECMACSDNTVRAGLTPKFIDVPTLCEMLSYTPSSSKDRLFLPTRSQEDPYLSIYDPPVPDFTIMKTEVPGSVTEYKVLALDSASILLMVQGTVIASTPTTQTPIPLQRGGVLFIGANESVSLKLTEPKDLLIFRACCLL

Activation factor, inactive:
CCOC(=O)c1c(C)[nH]c(C2=NNC(=NC(C)COC)SC2)c1C (stereo not given) 1.3
Cc1cc(-c2n[nH]c(=S)n2-c2ccc(C)c(C)c2)no1 1
CCC(=O)Nc1c(C)n[nH]c1C 0.9
Cc1ccc(OCc2n[nH]c(=S)n2-c2ccc(C)cc2)cc1 0.8
CNc1nc(Nc2ccc(C)c(Cl)c2)nc(N)c1[N+](=O)[O-] 0.9
O=C(NCCCNc1ccc([N+](=O)[O-])cc1Cl)c1ccccc1F 1.1
COc1ccc(/C=C(\NC(=O)c2ccc(OCC(C)C)cc2)C(=O)OCc2ccco2)cc1 0.9
O=C1CCC/C(=N\NC(=O)NC2CCCCC2)C1 0.8
O=C(CSc1ccccc1)Nc1nnc(/C=C/c2ccccc2)s1 0.9
COC(=O)CNC(=O)c1ccc(OC2CCN(C(=O)C3CC3)CC2)cc1 0.9
COc1cc(/C=C/C(=O)N2c3ccccc3Sc3ccc(C(F)(F)F)cc32)cc(OC)c1OC 0.9
O=C1/C(=C\c2ccccc2Cl)SC(=S)N1CCC(=O)N1CCCc2ccccc21 0.9
CNC(=O)NC(=O)CSc1nnc(-c2ccc(F)cc2)n1CC1CCCO1 (stereo not given) 1
Nc1cc(C(F)(F)F)ccc1N1CCOCC1 1
COc1cc(C2C(N3C(=O)c4ccccc4C3=O)C(=O)N2c2ccc(C)c(C)c2)cc(OC)c1OC (stereo not given) 0.9
OCC(CO)(CO)NCc1ccc(-c2ccccc2)cc1 1
COc1ccc(Cl)cc1-n1c(C)cc(C(=O)OCC(=O)N2CC(=O)Nc3ccccc32)c1C 0.9
COc1cc(/C=N/NC(=O)CCc2n[nH]c(=O)[nH]c2=O)ccc1O 0.9
COc1cccc(CN(C)CC(=O)Nc2ccccc2C(=O)Nc2ccccc2)c1 0.9
COc1ccccc1CNC(=O)COc1ccc(C)nc1[N+](=O)[O-] 1.1
O=C(N/N=C/c1ccc([N+](=O)[O-])o1)c1cn(-c2ccccc2)nc1-c1ccc(F)cc1 1.4
Cc1ccc(C)c(NC(=S)NNC(=S)Nc2ccc(C(C)C)cc2)c1 0.8
N=C1C(=O)OCC1c1ccccc1NC(=O)CN1CCCCC1 (stereo not given) 1.1
C=CCOc1c(Br)cc(/C=N\n2nnnc2N)cc1OC 1.1
O=C(Nc1cccnc1)c1cc2cc(Br)ccc2oc1=O 1
COCC(C)NC(=O)COc1nncc2ccccc12 (stereo not given) 1.2
C=CCN1C2CCCC1CC(NC(=S)Nc1cccc(OC)c1)C2 (stereo not given) 0.9
CCNC(=O)NNC(=O)C1CC(c2cccs2)=NO1 (stereo not given) 1
CCc1cccc(NC(=O)CCC(=O)O)c1 1
NC(=O)COC(=O)c1sc2cc(F)ccc2c1Cl 1.2
CCOC(=O)N1CCN(Cc2nc3ccc([N+](=O)[O-])cc3c(=O)n2-c2cccc(OC)c2)CC1 1
COc1ccccc1CNC(=O)C1Cc2ccccc2C(=O)O1 (stereo not given) 0.9
O=C(/C=C/c1ccccc1)Oc1coc(CSc2ncccn2)cc1=O 1
COc1ccc(Br)cc1CN(C)CC(=O)Nc1cc(Cl)cc(Cl)c1 0.8
Cc1ccc(/C([O-])=C(/C(=S)NCc2ccco2)[n+]2ccccc2)cc1[N+](=O)[O-] 1
CN(C)/C=C(/C(=O)c1ccc(F)cc1)S(=O)(=O)c1ccc(F)cc1 1.2
O=S(=O)(c1ccc2c(c1)OCCO2)N1CCc2ccccc21 0.9
N#C/C(C(=S)Nc1ccccc1)=C1/NN=C(N2CCOCC2)N1c1ccccc1 1
CCN(CC)S(=O)(=O)c1ccc(N2CCOCC2)c(NC(=O)C2COc3ccccc3O2)c1 (stereo not given) 1
COc1ccc(NC(=O)CN(Cc2ccccc2)S(C)(=O)=O)cc1OC 0.9
COc1ccccc1N(CC(=O)Nc1ccc(C(F)(F)F)cc1)S(C)(=O)=O 1
O=C(Cc1cccs1)N(CC1CCCO1)C1(C(=O)NC2CCCCC2)CCCCC1 (stereo not given) 1.1
O=C(OCC1O[C@@H](OC(=O)c2cc(O)c(O)c(O)c2)[C@@H](OC(=O)c2cc(O)c(O)c(O)c2)[C@@H](OC(=O)c2cc(O)c(O)c(O)c2)[C@@H]1OC(=O)c1cc(O)c(O)c(O)c1)c1cc(O)c(O)c(O)c1 (stereo not given in full) 0.4
CC[n+]1c(C)n(-c2ccccc2)c2ccc(NC(C)=O)cc21 0.5
Cc1c(C(=O)Nc2cccc(Cl)c2)cn2c(nc3ccccc32)c1C#N 1.1
O=C(NCC(=O)N(CC1CCCO1)C(C(=O)NC1CCCCC1)c1ccccc1)c1ccco1 (stereo not given) 1.1
CC(C)(C)C1CCC(=NNC(=O)c2cc(-c3ccccc3)n[nH]2)CC1 (stereo not given) 1
O=C(CSc1cccc[n+]1[O-])NCCCc1ccccc1 1
O=c1cc(CO)oc(C(Nc2cccc([N+](=O)[O-])c2)c2ccccn2)c1O (stereo not given) 1
O=S(=O)(ON(c1ccccc1)S(=O)(=O)c1ccccc1)c1ccccc1 1.1
COc1ccc(CCNC(=O)COC(=O)C2CCCCC2)cc1 0.9
NS(=O)(=O)c1ccc(NC(=S)NC(=O)c2cccnc2)cc1 1
CCCCN1C(=O)/C(=C/C=C2/C=Cc3ccccc3N2CC)SC1=S 0.7
CCOC(=O)c1ccccc1NC(=S)N1CCC(C(N)=O)CC1 1
O=C(CN1C(=O)/C(=C\c2ccccc2F)SC1=S)Nc1nc2ccccc2s1 0.8
COC(=O)C(=Nc1ccccc1)/C(C(=O)C(=O)N(C)c1ccccc1)=C(\O)c1ccc(Cl)cc1 1.2
COC(=O)C1=C(N)Oc2c(oc(CO)cc2=O)C1c1c(F)cccc1Cl (stereo not given) 1.1
O=C(CCC1CCCN(C(=O)Cc2ccc(F)cc2)C1)N1CCN(c2ccccn2)CC1 (stereo not given) 1
CCOC(=O)CCCNC(=O)COC(=O)/C=C/c1ccc2c(c1)OCO2 1.1
COc1ccc(CCNC(=O)c2ccc(CS(=O)(=O)c3ccc(Br)cc3)o2)cc1OC 1
